Measurements as given in article PMC4336329 (PLoS ONE, 2015).
About 14,000 (4.5%) of roughly 310,000 compounds showed an effect of 50% or more. Effects have a minus sign here. Shown is part of a subset that was picked to be rich in strong results.

What follows are compounds tested against human ether-à-go-go-related gene (hERG) potassium channel (human, UniProt Q12809) (assay: primary screen, population patch clamp on CHO cells stably expressing hERG; higher = less effect of the substance).
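Also: peak tail current of the secondary pulse compared with the same well before compound.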

Sequence of human ether-à-go-go-related gene (hERG) potassium channel (Q12809 whole entry, looked up): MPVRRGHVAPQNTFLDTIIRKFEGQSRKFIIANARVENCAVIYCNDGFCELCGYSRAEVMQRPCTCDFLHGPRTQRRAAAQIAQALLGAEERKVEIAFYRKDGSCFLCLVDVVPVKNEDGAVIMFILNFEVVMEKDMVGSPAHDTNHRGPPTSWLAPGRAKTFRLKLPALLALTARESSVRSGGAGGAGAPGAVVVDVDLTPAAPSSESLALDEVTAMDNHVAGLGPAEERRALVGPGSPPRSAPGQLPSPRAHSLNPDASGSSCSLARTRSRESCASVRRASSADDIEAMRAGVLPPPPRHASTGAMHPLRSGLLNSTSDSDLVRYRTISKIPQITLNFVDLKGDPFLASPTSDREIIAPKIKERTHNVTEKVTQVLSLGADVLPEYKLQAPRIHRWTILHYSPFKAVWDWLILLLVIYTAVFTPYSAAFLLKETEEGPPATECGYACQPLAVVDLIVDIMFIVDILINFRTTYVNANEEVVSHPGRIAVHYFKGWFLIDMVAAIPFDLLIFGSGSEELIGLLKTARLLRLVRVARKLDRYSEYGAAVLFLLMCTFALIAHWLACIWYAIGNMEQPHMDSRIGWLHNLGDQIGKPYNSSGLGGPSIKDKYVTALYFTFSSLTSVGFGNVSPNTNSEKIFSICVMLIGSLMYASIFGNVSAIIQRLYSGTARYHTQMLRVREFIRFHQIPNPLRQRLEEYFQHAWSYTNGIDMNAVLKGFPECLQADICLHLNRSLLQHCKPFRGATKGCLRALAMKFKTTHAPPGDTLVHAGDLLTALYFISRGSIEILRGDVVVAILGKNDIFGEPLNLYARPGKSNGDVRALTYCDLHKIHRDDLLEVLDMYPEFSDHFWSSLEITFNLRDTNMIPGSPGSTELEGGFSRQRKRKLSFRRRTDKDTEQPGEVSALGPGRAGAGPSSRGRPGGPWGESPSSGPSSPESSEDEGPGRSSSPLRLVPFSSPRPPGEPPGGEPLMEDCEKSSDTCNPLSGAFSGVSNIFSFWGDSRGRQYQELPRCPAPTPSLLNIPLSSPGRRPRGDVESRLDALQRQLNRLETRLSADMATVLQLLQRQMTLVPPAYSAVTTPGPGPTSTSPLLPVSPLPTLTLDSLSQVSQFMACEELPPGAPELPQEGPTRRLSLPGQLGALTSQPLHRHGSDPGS

| SMILES | hERG current change (%, negative = inhibition) at 10uM [%] |
| --- | --- |
| COC(=O)CN1C(C)=Nc2ccc(C)cc2C1c1ccccc1 (stereo not shown) | -43.1 |
| COCCSc1ccccc1C(=O)Nc1cc([N+](=O)[O-])ccc1OC | -28.8 |
| Cn1c(=O)[nH]c(=O)c2c1nc(SCC(=O)O)n2Cc1ccccc1 | -5.45 |
| Cc1cc(O)c(CN2CCN(c3ccccc3)CC2)cc1C | 3.98 |
| Cc1cc(C)c2c(-n3cccc3)c(C(=O)NNS(=O)(=O)c3ccc(Cl)cc3)sc2n1 | 0.175 |
| OCCN1CCN(c2nc(-c3ccccc3)nc3c2oc2ccccc23)CC1 | -6.34 |
| CCNC(=O)N1CCCC(C(=O)c2ccc(C(F)(F)F)cc2)C1 (stereo not shown) | -23.4 |
| O=C(Nc1ccc2c(c1)OCO2)Nc1ccc(Br)cn1 | 3.01 |
| Cn1c(N2C(=O)CC(Cc3ccccc3)C2=O)nc2ccccc21 (stereo not shown) | -17.6 |
| CCOC(=O)C1(CCCc2ccccc2)CCN(C(=O)c2cc(C)nn2CC)CC1 | -57.8 |
| COCCN(Cc1ccccc1)C(=S)Nc1ccc(Cl)cc1 | 11.1 |
| CC(C)(C)NC(=O)Cn1nnc(-c2cccs2)n1 | -4.07 |
| COc1cc(CNCCCCO)ccc1OCc1ccccc1F.Cl | -14.2 |
| Cc1sc2nc(C3CC3)nc(N3CCN(C(=O)c4ccccc4F)CC3)c2c1C.Cl | -37.6 |
| COCCN(Cc1ccccc1)C(=O)c1cccc(S(=O)(=O)N2CCCc3ccccc32)c1 | -21.2 |
| COc1cc(C(=O)N2CCCN(c3nc4cc(C)ccc4cc3C#N)CC2)cc(OC)c1OC | -53.5 |
| CCOc1ccc(CN(C(=O)/C=C/c2ccco2)C2CCS(=O)(=O)C2)cc1 (stereo not shown) | -31.6 |
| COc1ccc2oc(C(=O)OCC(=O)N3C(C)CCCC3C)c(C)c2c1 (stereo not shown) | -14.8 |
| O=C(NCCc1ccc(Cl)cc1)C1CCN(S(=O)(=O)c2cccs2)CC1 | -71.2 |
| CO[C@@]1(NC(=O)C2SC(=C(C(N)=O)C(=O)O)S2)C(=O)N2C(C(=O)O)=C(CSc3nnnn3C)CS[C@@H]21 (stereo partly shown) | 13.6 |
| CCOC(=O)C1CCN(CC(=O)c2c(C)[nH]c3ccccc23)CC1 | -39.7 |
| CCC(=O)N1CCN(c2ccccc2NC(=S)NC(=O)c2cccc([N+](=O)[O-])c2)CC1 | -69.9 |
| CCC/C(=N\NC(=O)c1ccc(CSc2nncn2C)cc1)c1ccccc1 | -8.28 |
| O=C1CC(N2CCN(S(=O)(=O)c3ccccc3)CC2)C(=O)N1c1ccccc1 (stereo not shown) | 1.87 |
| Cc1ccc(S(=O)(=O)NNC(=O)C2CCN(Cc3ccccc3)CC2)cc1 | -15.4 |
| O=C(NNC(=O)c1cc(Cl)ccc1O)c1ccc(NS(=O)(=O)c2cccs2)cc1 | -20.7 |

| SMILES | hERG current change (%, negative = inhibition) at 10uM [%] |
| --- | --- |
| Cn1c(=O)c2sccc2n2c(CCCC(=O)N3CCN(c4ccccn4)CC3)nnc12 | -11.1 |
| CC(C)(C)CNC(CO)C12CC3CC(CC(C3)C1)C2.Cl (stereo not shown) | -4.3 |
| Cc1cccc(C)c1NC(=O)CN(C)C(=O)c1cc([N+](=O)[O-])ccc1N1CCOCC1 | 24.1 |
| COc1ccc2c(c1)c(C(C)=O)c(C)n2CCc1ccc(OC)c(OC)c1 | -6.52 |
| O=C(CCN1CCOCC1)c1ccc(Cl)cc1 | 28.3 |
| Cl.ON=C1c2cc(OCCN3CCCCC3)ccc2-c2ccc(OCCN3CCCCC3)cc21 | -58.1 |
| Cc1ccc(-n2c(SCC(=O)OC(C)C)nnc2-c2ccco2)cc1 | -37.7 |
| O=C(COc1ccccc1)NC1CCCCCCC1 | -4.51 |
| OCC1(Cc2ccccc2)CCN(Cc2ccc(-c3ccco3)cc2)CC1 | -66.6 |
| CCOC(=O)N1CCN(C(=O)CCc2ccccc2)CC1 | 5.12 |
| COc1ccc2ncc(S(=O)(=O)c3ccccc3)c(N3CCC4(CC3)OCCO4)c2c1 | -63.3 |
| CN(C)CCCN1c2ccc([N+](=O)[O-])cc2CCc2cc([N+](=O)[O-])ccc21 | -50.3 |
| Cc1ccc(S(=O)(=O)NC(C)(C)CN2CCC(Cc3ccccc3)CC2)cc1.O=C(O)C(=O)O | -64.8 |
| O=C(O)C(=O)O.O=[N+]([O-])c1cccc(CN2CCN(Cc3ccco3)CC2)c1 | -4.34 |
| CCCN1C(=O)/C(=C/C=C2\N(CC)c3ccccc3C2(C)C)SC1=S | 8.96 |
| COc1ccc(S(=O)(=O)Nc2ccccc2C)cc1 | 0.614 |
| CC1(/[N+]([O-])=C\c2ccccc2F)CCCCC1=O (stereo not shown) | 8.53 |
| CCc1nnc(NC(=O)CSc2nnc(CNc3cccc(C)c3)n2-c2ccccc2)s1 | 3.35 |
| CCOc1c(C)cnc2c1c(=O)n(Cc1cccc(Cl)c1)c(=O)n2C | -36.1 |
| CCc1cc2c(=O)nc3n(c2s1)Cc1ccccc1/C3=C(/O)c1cccc([N+](=O)[O-])c1 | -4.6 |
| N#Cc1nc(COc2cccc(Cl)c2)oc1N1CCN(c2ccccc2)CC1 | -4.18 |
| CCOC(=O)C1(CCCc2ccccc2)CCN(C(=O)c2ccoc2)CC1 | -54.3 |
| O=C(Nc1oc2ccccc2c(=O)c1-c1ccc(Br)cc1)c1ccco1 | -52.5 |
| CCOC(=O)c1cc(-c2ccc(N3CCOCC3)cc2)nn1-c1ccccc1C(=O)O | 5.59 |
| Cn1c(SCc2c(F)cccc2Cl)nc2c(c1=O)SCC2 | 6.6 |
| Cc1ccc(NC(=O)COC(=O)C2CC(=O)N(Cc3ccccc3)C2)cc1S(=O)(=O)N(C)C (stereo not shown) | 7.45 |
